Where two headings read alike, the source gives them in different places. Out of some 13,000 compounds screened, about 3,200 (25%) showed an effect of 50% or more. The list shows a part of the results.
System: P. falciparum stage V gametocytes
Set-up: BacTiter-Glo ATP luminescence viability of purified stage V gametocytes in 384-well plates, per cent inhibition versus DMSO
Details: 48 h, 5 µM, inhibitor

## NC1=NC2(CCCC2)C(c2ccc(Cl)c(Cl)c2)C(N)=N1 (stereo not drawn) [TCMDC-137490]
  % Inhibition: 18.93%

## COC(=O)CCCCCOc1cc(Cc2cnc(N)nc2N)cc(OC)c1OC [TCMDC-137678]
  % Inhibition: -5.017%

## CN1CC[C@@H](Oc2cc(NC(=O)Nc3ccc(Cl)c(C(F)(F)F)c3)ccc2Cl)C1 [TCMDC-136149]
  % Inhibition: 23.18%

## CCOc1c(C)cc(C(F)(F)F)cc1CNCCCNc1cc(=O)c2ccccc2[nH]1 [TCMDC-141046]
  % Inhibition: -34.36%

## COc1c(C2CCN(CCCCNC(=O)c3ccc(-c4ccc(Cl)cc4)c(OCCN(C)C)c3)CC2)ccc2c1CCCC2 [TCMDC-134371]
  % Inhibition: 101.9%

## COc1ccc2nccc([C@@H](O)CN3CCC(NCCOc4cccc(C(F)(F)F)c4)CC3)c2c1 [TCMDC-140507]
  % Inhibition: 58.71%

## O=C(NCc1ccc(C(=O)NC2CCCCCC2)cc1)c1ccc(O)c(-c2ccc(Cl)c(Cl)c2)c1 [TCMDC-140846]
  % Inhibition: -16.48%

## Cc1ccc(-c2ccc(NC(=O)N3CCc4cc(Br)c(N5CCN(C)CC5)cc43)cc2)cn1 [TCMDC-139294]
  % Inhibition: -24.43%

## COc1ccc2ccc(F)c(CC(=O)N3CCOC(CNCc4cccc(-c5ccc(F)cc5)n4)C3)c2n1 (stereo not shown) [TCMDC-135026]
  % Inhibition: -25.99%

## O=C(NCc1cccc2ccccc12)C(c1cc2ccccc2o1)N1CCN(C(c2ccccc2)c2ccccc2)CC1 (stereo not shown) [TCMDC-141007]
  % Inhibition: 25.05%

## CN(C)c1nc2cc(-n3cnc4cc(-c5ccc(Cl)cc5)sc4c3=O)ccc2n1CCCN1CCCC1 [TCMDC-138922]
  % Inhibition: 42.12%

## COc1ccc(Cl)cc1S(=O)(=O)Nc1cccc(CCN2CCC(N3CCCCC3)CC2)c1 [TCMDC-134076]
  % Inhibition: 49.77%

## COc1ccc(CN2CCC(CNCCc3c(Cl)cccc3Cl)CC2)cc1 [TCMDC-141345]
  % Inhibition: 89.6%

## CN(C)c1cccc2c1nc(-c1ccco1)n2CC1CCCN1 (stereo not drawn) [TCMDC-133408]
  % Inhibition: -1.299%

## CC(C)CNC(=O)c1cncc(-c2cccc(CNC3Cc4ccccc4C3)c2)c1 [TCMDC-134219]
  % Inhibition: -68.65%

## CCOC(=O)c1ccc(N=C2SC(=Cc3cc(Br)ccc3O)C(=O)N2C)cc1 [TCMDC-125656]
  % Inhibition: 2.309%

## Cc1ccc(Nc2nnc(SCC(=O)Nc3ccc(CN4CCCC4)cc3)s2)cc1 [TCMDC-125043]
  % Inhibition: 65.4%

## COc1ccc(-c2cc(C(=O)N[C@@H](CC3CCCCC3)C(=O)NCCN3CCCCC3)ccc2O)cc1 [TCMDC-140805]
  % Inhibition: 23%

## Nc1nc(N)c2c(Cl)c(CNc3cccc(C(=O)O)c3)ccc2n1 [TCMDC-138268]
  % Inhibition: -3.552%

## COc1ccc2nccc([C@@H](O)CN3CCC(NCc4nc5c(cc4Cl)SCC(=O)N5)C(F)C3)c2c1 (stereo partly shown) [TCMDC-141717]
% Inhibition
  % Inhibition: 2.766%

## CN1CCCN(c2ccnc3cc4c(cc23)N(C(=O)c2ccc(Cl)cc2Cl)CC4)CC1 [TCMDC-140241]
  % Inhibition: 126.7%

## O=C(NC1CCN(Cc2ccccc2)CC1)c1csc2nc(-c3ccc(Cl)cc3)cn12 [TCMDC-133071]
  % Inhibition: -8.625%

## COc1ccc(-c2nc(NCc3ccccc3)c3cc(OC)c(OC)cc3n2)cc1 [TCMDC-132018]
  % Inhibition: 17.4%

## COc1ccc(-c2ccc(NC(=O)c3ccc(Cl)cc3)cc2)cc1CN1CCN(C)CC1 [TCMDC-132512]
  % Inhibition: 92.99%

## CCCCSc1nc2c(c(=O)n1Cc1ccco1)C1(CCCCC1)Cc1ccccc1-2 [TCMDC-123896]
  % Inhibition: -14.5%

## COc1cc(NCC2(CNCc3cn(Cc4ccccc4)c4ccccc34)CCCCC2)nc2ccccc12.Cl [TCMDC-140539]
  % Inhibition: 107.8%

## O=C(O)C(F)(F)F.c1cncc(CCNCc2ccc(-c3cccc(-c4nc5ccccc5[nH]4)c3)cc2)c1 [TCMDC-132554]
  % Inhibition: 4.222%

## CN(C)c1ccc(/C=C2\S/C(=N\c3ccccc3)N(c3ccccc3)C2=O)cc1[N+](=O)[O-] [TCMDC-124086]
  % Inhibition: -8.825%

## COc1ccc(NC(=O)c2ccc(-c3cccc(OCc4ccccc4)c3)cc2)cc1N1CCN(C)CC1 [TCMDC-138991]
  % Inhibition: -59.54%

## COC(=O)c1cc(C(O)CNC(C)CCc2cccc(F)c2)ccc1O (stereo not drawn) [TCMDC-131242]
  % Inhibition: 17.15%

## COc1ccc2nccc([C@@H](O)CN3CCC(NC(=O)c4[nH]c5ccccc5c4-c4ccccc4)CC3)c2c1 [TCMDC-141034]
  % Inhibition: -42.03%

## Cc1ccn2c(N(Cc3ccccc3)C(=O)c3ccc(Cl)c(Cl)c3)c(-c3ccccc3)nc2c1 [TCMDC-141396]
  % Inhibition: -15.83%

## Cc1cc(NC(=O)c2ccc(S(=O)(=O)N(Cc3ccccc3)C(C)C)cc2)no1 [TCMDC-123547]
  % Inhibition: -7.124%

## COc1ccccc1CCN(C)CCN1CCC(NC(=O)c2ccc(-c3ccc(C(F)(F)F)cc3)cc2)CC1 [TCMDC-138797]
  % Inhibition: 43.57%

## O=C1COc2ccc(CNC3CCC(O)(CCc4ccnc5cc6c(cc45)OCCO6)CC3)nc2N1 (stereo not shown) [TCMDC-141941]
  % Inhibition: 32.09%

## CN1CCC(N2CCN(Cc3ccc(-c4cccc(-c5nc6ccccc6[nH]5)c4)cc3)CC2)CC1 [TCMDC-133881]
  % Inhibition: 56.17%

## CC(C)C[C@H](NC(=O)c1ccc(OCCN2CCOCC2)cc1)C(=O)N[C@H](/C=N/NC(=O)OC(C)(C)C)CCc1ccccc1 [TCMDC-136028]
  % Inhibition: -97.84%

## COc1ccc2nccc([C@@H](O)CN3CCC(NCc4ccc5c(c4)NC(=O)CS5)CC3)c2c1 [TCMDC-141058]
  % Inhibition: 3.469%

## Cc1[nH]c(C)c(-c2ccc(Nc3ccc(C(F)(F)F)cn3)cc2)c(=O)c1Br [TCMDC-135546]
  % Inhibition: 74.1%

## CCN(CC)CCN(Cc1ccc(-c2ccc(C(F)(F)F)cc2)cc1)C(=O)Cn1c(CCc2cc(F)ccc2F)nc(=O)c2ccccc21 [TCMDC-140941]
  % Inhibition: 67.52%

## O=C(Nc1cccc(Cl)c1N1CCOCC1)C(Cl)(Cl)Cl [TCMDC-124993]
  % Inhibition: 8.6%

## COc1ccc(Cl)cc1N1CCN(CCCNC(=O)c2ccc(-c3nc4cc5ccccc5cc4[nH]3)c(F)c2)CC1 [TCMDC-140099]
  % Inhibition: 14.17%

## CCN(CC)CCN(Cc1ccc(-c2ccc(C(F)(F)F)cc2)cc1)C(=O)Cn1c(CCc2cccc(F)c2F)nc(=O)c2sccc21 [TCMDC-140937]
  % Inhibition: 80.29%

## c1ccc(-c2nc3ccccc3[nH]2)c(Nc2ccnc3cc(-c4nccs4)ccc23)c1 [TCMDC-138346]
  % Inhibition: 44.29%

## Cc1sc(NC(=O)Cc2cccc(C(F)(F)F)c2)nc1-c1cccc(Cl)c1 [TCMDC-125144]
  % Inhibition: 54.43%

## Cc1cc(N(C)C)nc(Nc2ccc(NC(=O)c3cccc(F)c3)cc2)n1 [TCMDC-124724]
  % Inhibition: 10.45%

## Cc1onc(-c2ccccc2)c1-c1nc(NCCC(c2ccccc2)c2ccccc2)no1 [TCMDC-134203]
  % Inhibition: 3.551%

## S=C(NN=Cc1ccccn1)Nc1ccc2c(c1)OCCO2 [TCMDC-132009]
  % Inhibition: 95.93%

## Clc1ccc(Nc2nc(NCc3ccccc3)nc(N/N=C/c3ccccn3)n2)cc1 [TCMDC-138557]
  % Inhibition: 107.3%

## COc1ccc2c(NN=Cc3cccc(F)c3)cc(C)nc2c1 [TCMDC-142085]
  % Inhibition: 106.9%

## CN1CCC(NCc2ccc(-c3cccc(S(=O)(=O)NCCc4ccccn4)c3)cc2)CC1 [TCMDC-132239]
  % Inhibition: 62.99%

## CN1CCN(c2ccnc3cc4c(cc23)N(Cc2ccccc2)CC4)CC1 [TCMDC-139341]
  % Inhibition: -3.615%

## CCCCCCn1c(Sc2ccc(C#N)c([N+](=O)[O-])c2)nnc1-c1ccc(OC)cc1 [TCMDC-135604]
  % Inhibition: 12.04%

## CCCNC(=O)C1Cc2cc(OC)c(OC)cc2C2(N1)C(=O)N(Cc1cccc(OC)c1)c1ccccc12 (stereo not drawn) [TCMDC-141464]
  % Inhibition: 26.41%

## Cn1cncc1-c1ccc2c(-c3ccsc3)cnc(N)c2c1 [TCMDC-135368]
  % Inhibition: 3.201%

## CC(=O)N1N=C(c2ccc(F)cc2)Sc2c1nc(-c1ccccc1)n2C(C)=O [TCMDC-125192]
  % Inhibition: 62.08%

## COc1ccccc1CCNc1nc(C)cc(N[C@@H](Cc2ccccc2)C(=O)NCCCOC(C)C)n1 [TCMDC-134861]
  % Inhibition: 55.12%

## OC1(C(F)(F)F)CC(c2ccccc2)=NN1c1nncc(-c2ccccc2)n1 (stereo not shown) [TCMDC-123864]
  % Inhibition: 70.72%

## O=C(Nc1cccc(-c2cccc(-c3nc4ccc(C(F)(F)F)cc4[nH]3)c2)c1)c1cnc[nH]1 [TCMDC-136935]
  % Inhibition: 37.83%

## Cc1ccc(C(c2nnnn2C2CCCC2)N(Cc2ccco2)Cc2ccccc2Cl)cc1 (stereo not shown) [TCMDC-123569]
  % Inhibition: 15.39%

## CCNC(=O)Nc1cccc(-c2ccc(-c3nc4cccc(C)c4[nH]3)s2)c1 [TCMDC-133169]
  % Inhibition: -0.5138%

## c1ccc(CN2CCC(NCc3ccc(-c4ccc(CNC5CCCC5)cc4)cc3)CC2)cc1 [TCMDC-140492]
  % Inhibition: 108.5%

## CC(=O)Nc1cccc(CNCc2ccc(-c3cnc(N4CCCC(c5ccccc5)C4)nc3)cc2)c1 (stereo not shown) [TCMDC-133723]
  % Inhibition: -4.34%

## CCOC(=O)Nc1cc(-c2csc(N=C(N)N)n2)cc([N+](=O)[O-])c1 [TCMDC-137230]
  % Inhibition: -82.77%

## COc1ccc(CN(C)CCCc2ccc(NC(=O)Cc3ccc4nc(-c5ccccc5)ccc4c3)cc2)cc1OC [TCMDC-131845]
  % Inhibition: 17.3%

## O=C(/C=C/c1ccc(C(F)(F)F)cc1)NCCCCCN1CCC(c2c[nH]c3ccccc23)CC1 [TCMDC-139209]
  % Inhibition: 23.24%

## COc1ccc2nccc([C@@H](O)CN3CCC(NCCOc4ccccc4[N+](=O)[O-])CC3)c2c1 [TCMDC-140711]
  % Inhibition: 39.45%

## CS(=O)(=O)c1ccc(OCCCN(Cc2ccccc2C(F)(F)F)c2ccc(C#N)c(C(F)(F)F)c2)cc1 [TCMDC-135467]
  % Inhibition: 19.91%

## Cc1cc2c(cc1Cl)N(C(=O)Nc1cc(F)cc(-c3cncnc3)c1)CC2 [TCMDC-139052]
  % Inhibition: -4.717%

## NC1CCN(Cc2ccc(-c3cccc(-c4nc5ccccc5[nH]4)c3)cc2)C1 (stereo not shown) [TCMDC-133879]
  % Inhibition: 58.35%

## COCC(=O)N(Cc1ccccc1-c1cccc(CNCc2ccc3c(c2)OCO3)c1)C1CCN(Cc2ccccc2)CC1 [TCMDC-140535]
  % Inhibition: 7.259%

## FC(F)(F)c1ccc2nc(-c3cccc(-c4ccc(CNCCc5ccncc5)cc4)c3)[nH]c2c1 [TCMDC-132845]
  % Inhibition: -28.78%

## N[C@@H](CCN1CCC(c2cccc(O)c2)CC1)Cc1ccc(F)c(F)c1 [TCMDC-132126]
  % Inhibition: -7.47%

## Nc1nc2c(c(=O)[nH]1)-c1cccc(Br)c1CC2 [TCMDC-137755]
  % Inhibition: -6.306%

## O=C(NCC1CCC(C(=O)O)CC1)c1ccc(/C=C/C(=O)N2CCc3ccccc3C2c2ccc3c(c2)OCO3)cc1 (stereo not drawn) [TCMDC-138267]
  % Inhibition: -9.047%

## CC(C)(C)c1ccccc1SC1=C(O)CC2(CCNCC2)OC1=O [TCMDC-140973]
  % Inhibition: 16.85%
